IL1B secr inh = inflammasome signaling inhibition, IL-1 beta readout; THP-1 LPS/ATP IL-1B secretion, AlphaLISA, 16 h; hits give low values; activity change, % at 57.5 µM; 360,000 tested, 4.7% active; AID 743279; in the data active means activity change below about -50%; inconclusive means mostly about -30% to -49%
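Secreted IL-1B measured by AlphaLISA bead assay after 16 h compound exposure of THP-1 cells; compounds (final up to 57.5 uM) added 1 h before LPS (250 ng/mL) and ATP (1.25 mM) stimulation; lower signal means less secretion.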
TDP1 cell CPT = DT40-hTDP1 cell growth loss with CPT | 420,000 tested, 12% active | AID 686979 | chicken DT40 Tdp1-/-;hTDP1 cells + 20 nM CPT, ATP luminescence, 48 h | Potency, µM (highest dose often 46.2 µM), inactives show at the highest dose activity change, negative = growth inhibition, usual class: inhibitors; further: potency means the concentration at half of the fitted maximal effect; nearly all actives have a fitted effect of over 55% in size
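Chicken DT40 Tdp1-/- cells complemented with human TDP1, 400 cells/well, exposed to compounds plus 20 nM camptothecin for at least 48 h at 37 C; viability read as ATP content by CellTiter-Glo luminescence.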
DT40 TDP1 no CPT = qHTS for Inhibitors of human tyrosyl-DNA phosphodiesterase 1 (TDP1): qHTS in cells in absence of CPT. DT40 Tdp1-/- hTDP1 cells, no CPT, ATP luminescence, 48 h. Potency, µM (doses to about 46.2 µM), without a hit: at the highest dose activity change, negative = growth inhibition, actives largely listed as inhibitors. 420,000 tested, 15% active; further: potency means the concentration at half of the fitted maximal effect; nearly all actives have a fitted effect of over 55% in size
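Stably hTDP1-transfected Tdp1-null chicken DT40 cells were treated with library compounds minus camptothecin and grown for at least 48 hr at 37 °C, after which cellular ATP was quantified by luminescence.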
CtBP-E1A inh = CtBP/E1A binding inhibition | AlphaScreen GST-E1A/His-CtBP binding, 1536-well; hits give low values | activity change, % (test concentration not listed) | 340,000 tested, 0.49% active; in the data active means activity change below about -65%; inconclusive means mostly about -30% to -63%
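In 5 uL wells, 23 nL compound meets equimolar GST-E1A and His-CtBP (5X stock 125 nM each) for 2 h, 37 °C. Beads (5X, 50 ug/mL) then 1 h, 37 °C, dark.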
TDP1 inh = TDP1 (human) enzyme inhibition. Potency, µM (series often up to 130 µM), for inactives: top-dose activity change, negative = inhibition, most hits filed as inhibitors. Q9NUW8. AID 485290. recombinant TDP1, AlphaScreen DNA substrate cleavage. 350,000 tested, 0.28% active; further: potency means the concentration at half of the fitted maximal effect; nearly all actives have a fitted effect of over 40% in size
Target sequence (Q9NUW8 whole entry, looked up): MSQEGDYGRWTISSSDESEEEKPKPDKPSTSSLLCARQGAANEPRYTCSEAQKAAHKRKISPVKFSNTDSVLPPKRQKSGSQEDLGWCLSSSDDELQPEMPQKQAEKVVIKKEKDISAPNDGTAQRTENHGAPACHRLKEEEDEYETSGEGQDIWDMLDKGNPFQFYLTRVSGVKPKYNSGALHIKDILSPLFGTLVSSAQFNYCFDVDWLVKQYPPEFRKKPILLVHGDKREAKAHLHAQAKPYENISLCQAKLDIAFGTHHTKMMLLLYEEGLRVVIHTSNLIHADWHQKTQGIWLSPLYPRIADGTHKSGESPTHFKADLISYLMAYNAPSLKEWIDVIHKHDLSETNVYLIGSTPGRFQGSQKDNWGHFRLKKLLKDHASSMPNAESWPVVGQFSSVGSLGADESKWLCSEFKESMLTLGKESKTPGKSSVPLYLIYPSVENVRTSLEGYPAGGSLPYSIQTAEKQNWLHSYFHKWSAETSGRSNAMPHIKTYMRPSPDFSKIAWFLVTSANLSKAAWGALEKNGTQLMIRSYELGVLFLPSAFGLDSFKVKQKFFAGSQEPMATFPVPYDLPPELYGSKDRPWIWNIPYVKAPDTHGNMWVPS
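E. coli-derived human Tdp1, 1 nM final. Cpd preinc 15 min RT; substrate 15 nM final, 5 min RT; AS bead mix 10 ug/ml final, 10 min RT. Signal loss = tyrosine-FITC cleavage. No-enzyme wells = max signal.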
Six1-Eya2 inh = blocks human Six1 binding to Eya2; Q15475+O00167; AlphaScreen GST-Six1/His-Eya2 binding, biochemical; hits give low values; activity change, % (concentration not given with the values); 360,000 tested, 0.56% active; AID 651725; in the data active means activity change below about -65%; inconclusive means mostly about -30% to -63%
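Six1/Eya2 binding was read as AlphaScreen signal after compounds were pinned into GST-Six1 plus His-tagged Eya2 (5X stock 250/500 nM) in pH 8.0 Tris/NaCl/TCEP buffer, beads added, then incubated 1 h, 37 C, dark.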
Starred values were filed as active, the others as inactive; ? = inconclusive; . = no result shown; [ ] = dose if it differs, or a comment. Rows were chosen to be rich in hits. Some 18% of all compounds tested hit in one or more screens of this group. Unless noted, the call rests on the fitted dose curve; in most records, active means well fitted curve in the direction sought with a large enough effect; inconclusive means small, poorly fitted or top-dose-only effect, or another doubt; inactive means no such curve, though single readings can be large; an effect the other way counts as inactive or inconclusive. On the % scale 0 is the no-effect control and ±100 the full control effect.

SMILES	IL1B secr inh	TDP1 cell CPT	DT40 TDP1 no CPT	CtBP-E1A inh	TDP1 inh	Six1-Eya2 inh
CNc1nc(N)nc(-c2cc(Cl)ccc2OC)n1	-5	-7%	-2%	.	2%	-3
CCN(CC)c1ccc(CN(C(=O)c2cc(=O)c3ccccc3o2)C2CCS(=O)(=O)C2)cc1 (stereo not given)	.	16µM*	?	.	4%	.
CC(C)C[C@H]1CN([C@@H](CC(C)C)CN2CCC[C@@H]2CN2C(=O)C(=O)NC[C@@H]2Cc2ccccc2)C(=O)C(=O)N1CC1CCCCC1	?	?	?	0	.	1
NC(=O)c1nsc(C(=O)N(c2ccc3c(c2)OCO3)C(C(=O)NCC2CCCO2)c2ccc(F)cc2)c1N (stereo not given)	-12	-13%	?	-5	7%	-7
Cc1ccc(NC(=O)Cn2c(=O)n(CCC(=O)N3CCc4ccccc4C3)c(=O)c3ccccc32)cc1	.	18µM*	16µM*	.	1%	.
COc1ccc(C2CC(c3ccc(Br)cc3)=NN2C(=O)CSC2=NCCS2)cc1 (stereo not given)	-65*	16µM*	16µM*	-18	3%	-14
CCn1c(SCC(=O)Nc2cc(C)on2)nc2sc(C)c(C)c2c1=O	.	.	.	.	1%	.
Cc1nc(Nc2ccccc2Cl)sc1C(=O)Nc1ccccc1	?	18µM*	21µM*	-2	11%	-14
CN(CC(=O)N1CCCC1)S(=O)(=O)c1cc(Cl)ccc1Cl	-8	-22%	4%	6	-1%	1
O=C(Nc1c(C(=O)N2CCN(c3ccccc3)CC2)oc2ccccc12)c1ccc(Br)o1	.	23µM*	21µM*	.	6%	.
CN(C(=O)COC(=O)/C=C/c1cccs1)c1c(N)n(Cc2ccccc2)c(=O)[nH]c1=O	-5	12%	-9%	8	-1%	1
Cc1cc(C)nc(N/N=C/C2=C(N3CCOCC3)C(=C/c3ccccc3)/CC2)n1	-23	16µM*	12µM*	5	0%	5
COc1ccc(-c2coc3c(C(=O)NCCN(C)C)cccc23)c(C)c1	-21	?	?	0	.	-6
CC(CCc1ccccc1)NC(=O)CSc1n[nH]c(-c2ccccc2)n1 (stereo not given)	.	15µM*	21µM*	.	0%	.
O=C(NC1CCCCCC1)C(Cc1ccccc1)n1cccc1 (stereo not given)	-62*	?	?	0	4%	-16
CC(C)(C)OC(=O)N1CCN(c2ccc(NC(=O)c3ccco3)cc2)CC1	-2	18µM*	16µM*	-13	5%	-10
c1coc(CNc2nc(N3CCCCC3)nc3ccccc23)c1	-58*	26µM*	18µM*	0	8%	-8
Cc1ccc(-n2ncc3c(N(CCO)Cc4ccccc4)ncnc32)cc1	.	12µM*	8.2µM*	.	8%	.
Cc1ccc(S(=O)(=O)NCC(c2ccco2)S(=O)(=O)c2ccccc2)cc1 (stereo not given)	-10	-30%	?	4	-15%[0.505 µM]	-6
CCNc1nc(C)nc2c1oc1ccccc12	8	0.58µM*	-21%	-5	6%	-9
COC(C/C=C\[C@@H](O)[C@H](C)OCc1ccccc1)OC	12	-14%	-8%	-5	.	9
COc1ccc(N(CC(=O)Nc2cc(OC)cc(OC)c2)S(=O)(=O)c2c(C)noc2C)cc1	.	7.3µM*	5.8µM*	.	2%	.
COc1ccc(S(=O)(=O)N(C)c2ccc(C(=O)NCc3ccncc3)cc2)cc1	-10	-15%	-27%	5	3%[56.1 µM]	1
CCCCCCCCNC(C)C(O)c1ccc(SC(C)C)cc1 (stereo not given)	-86*	18µM*	16µM*	-1	2%	7
CCn1c(COc2ccccc2C)nnc1SCc1nc2ccccc2c(=O)[nH]1	.	.	.	.	0%	.
SMILES	IL1B secr inh	TDP1 cell CPT	DT40 TDP1 no CPT	CtBP-E1A inh	TDP1 inh	Six1-Eya2 inh
Clc1ncnc2[nH]ccc12	-14	-2%	?	0	.	-14
COc1ccc(N(Cc2cc3ccccc3[nH]c2=O)S(=O)(=O)c2ccccc2)cc1	0	?	18µM*	2	.	-6
CCOc1ccc(Nc2nc(N)c([N+](=O)[O-])c(N3CCN(C)CC3)n2)cc1	-15	?	-12%	14	.	7
Oc1ccc(/C=N/n2c(COc3ccccc3)n[nH]c2=S)c(O)c1	9	-18%	13%	-13	.	-3
COc1cccc(-c2nc3c(c(SCC(=O)N4CCOCC4)n2)Cc2c(CO)cnc(C)c2O3)c1	-14	21µM*	4.1µM*	-15	5%	-20
C=CCn1c(SCC(=O)N2CC(=O)Nc3ccccc32)nc2scc(-c3ccccc3)c2c1=O	-52*	?	?	-1	0%	-10
COCC(=O)N1c2nc(C(C)C)nn2C2(CCCCC2)[C@@H]2CCCC[C@@H]21	.	2.9µM*	2.9µM*	.	-1%	.
CS(=O)(=O)c1ccc(C(=O)Nc2ccc(-c3nc4ccccc4[nH]3)cc2)cc1	6	?	?	-1	-1%	-2
Cc1ccc(C)c(N(C(=O)CCC(=O)Nc2cc(C)on2)C(C(=O)NC2CCCC2)c2ccco2)c1 (stereo not given)	-6	16µM*	23µM*	4	4%	0
CCOc1cccc2c1OC1(C)CC2NC(=O)N1c1cccc(F)c1 (stereo not given)	4	11%	4%	-1	8%	6
CCOC(=O)C(=CNc1ccc(C(F)(F)F)cc1Cl)C(=O)OCC	9	-6%	?	5	2%	2
Oc1csc(Cc2nc(-c3ccc(Br)cc3)cs2)n1	21	-13%	0%	4	5%	-2
Cc1cccc(Cn2c(SCc3ccc(C(=O)NCc4cccs4)cc3)nc3cccnc32)c1	.	?	15µM*	.	1%	.
COc1ccc2[nH]c(=O)c(C(c3nnnn3C3CCCC3)N3CCN(Cc4ccc5c(c4)OCO5)CC3)cc2c1 (stereo not given)	?	26µM*	?	-14	3%	-11
COc1ccccc1OCCCOc1ccc(C)cc1Br	2	-13%	?	40	?	44
CSc1c2c(nc3ncnn13)CCC2	-10	17%	0%	1	2%	-4
CCOC(=O)Cc1csc(Nc2c(C)n(C)n(-c3ccccc3)c2=O)n1	25	-10%	-13%	6	1%	0
O=C(CSc1cccc[n+]1[O-])c1cccs1	-9	?	4.1µM*	4	5%	3
COc1ccc(C2OC34CCCCC3C(C#N)(C#N)C2(C#N)C(=N)O4)cc1 (stereo not given)	19	5.8µM*	7.3µM*	-14	-1%	-5
Cc1cccc(COCC(CC(C)C)N2CCN(C(=O)c3ccc(C(C)(C)C)cc3)CCC2=O)c1 (stereo not given)	-73*	?	18µM*	-5	-3%	-12
